Test results: PubChem BioAssay
Calls of active or inactive are those of the source. The rule behind the calls is not given here.

Assay: inhibition of 3D7 malaria parasite growth – strain 3D7 (AID 2306);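 note: 0% = DMSO wells and 100% = chloroquine plus artemisinin control wells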
Settings: P. falciparum 3D7 erythrocytic growth, LDH absorbance, 72 h; at 2 µM; stronger effect = higher value

Compound | growth inhibition
CC(C)(C)C/C=C\c1ccc(C(=O)NCC2CC2)cc1 | 94% (active)
c1ccc(CNCc2cccc(-c3ccc(-c4nc5ccccc5[nH]4)s3)c2)cc1 | 95% (active)
O=C(NCCCCN1CCC(c2ccc(C(F)(F)F)cc2C(F)(F)F)CC1)c1ccc(NC(=O)c2ccc(Cl)cc2)cc1 | 99% (active)
FC(F)(F)c1ccc2nc(-c3ccc(-c4cccc(CNCc5cnn(-c6ccccc6)n5)c4)s3)[nH]c2c1 | 101% (active)
Cc1cc(N[C@@H](CC(C)C)C(=O)NC2CCCC2)nc(NCCc2ccc(F)cc2)n1 | 100% (active)
CC1(C)N=C(N)N=C(N)N1c1ccc([N+](=O)[O-])cc1 | 93% (active)
Cc1[nH]c(C)c(-c2ccc(C(F)(F)F)cc2)c(=O)c1Br | 98% (active)
CCOC(=O)c1ccc(OCc2ccc(-c3ccccc3)cc2)cc1 | 96% (active)
Cc1cccc(-n2c(=O)c3c4c(sc3n3c(SCCC(C)C)nnc23)CCCC4)c1 | 90% (active)
COc1ccc(NC(=O)[C@H](Cc2ccccc2)Nc2cc(C)nc(NCCc3cccnc3)n2)cc1 | 98% (active)
CC(C)(C)c1ccc2nc(-c3ccc(C(=O)NCCCc4ccccc4)cc3)[nH]c2c1 | 95% (active)
Cc1cc(NN=Cc2ccc(F)cc2)c2ccc(C(F)(F)F)cc2n1 | 95% (active)
CC(=O)Nc1ncc(C(=O)Nc2ccc(-c3cccc(-c4nc5ccc(F)cc5[nH]4)c3)cc2)s1 | 102% (active)
COc1cc(C(=O)NC2CCN(Cc3ccccc3)CC2)ccc1-c1nc2cc(Cl)c(C)cc2[nH]1 | 99% (active)
COc1cc(C(=O)Nc2cccc(-c3nc4ccccc4[nH]3)c2)ccc1OC(C)=O | 83% (active)
CCCN1CCC2(CC1)NC(C(=O)NCCC(C)C)Cc1c2[nH]c2cc(Cl)ccc12 (stereo not given) | 86% (active)
Nc1cc(-c2ccc(-c3cccs3)s2)nc2ccccc12 | 100% (active)
CN1CCC(Oc2ccc(CN3CC[C@H](NC(=O)c4ccc(Cl)c(Cl)c4)C3)c3ccccc23)C1 (stereo not given in full) | 100% (active)
Cc1c(C(=O)[C@@H]2C[C@H]2CN2CCC(N3CCCC3)CC2)sc2ccccc12 | 94% (active)
O=S(=O)(NCCN1CCCC1)c1ccc(-c2ccc(CNCc3ccc(F)cc3)cc2)cc1 | 94% (active)
Cn1cnc(CCNC(=O)c2ccc(-c3ccc(-c4nc5ccc(C(F)(F)F)cc5[nH]4)s3)cc2)c1 | 102% (active)
COc1ccc2c(NN=CC=Cc3ccccc3)cc(C)nc2c1 | 99% (active)
CCCCC(CCCC)CN1C(=O)C(c2ccccc2)(c2ccccc2)N=C1N | 96% (active)
O=C(NC1CCC(N2CCCC(OCc3ccccc3)C2)CC1)c1cc2ccccc2[nH]1 (stereo not given) | 94% (active)
Fc1cc(Cl)ccc1Nc1ccnc2cc(-c3ccc(CN4CCSCC4)o3)ccc12 | 100% (active)
